Test results taken from PubChem BioAssay AID1903 (Southern Research Specialized Biocontainment Screening …, 2009).
Screen size: about 310,000 compounds; about 1,200 (0.39%) were called active. How the calls were made is not given here. A selection follows. Entries with a potency or affinity are not part of this list.

target: Large T antigen (Simian virus 40) (UniProt P03070); experiment: SV40 large T antigen inhibitors, biochemical (AID 1903); settings: SV40 large T antigen ATPase/helicase inhibition assay; at 20 µM; hits give high values
Sequence (P03070 whole entry, looked up): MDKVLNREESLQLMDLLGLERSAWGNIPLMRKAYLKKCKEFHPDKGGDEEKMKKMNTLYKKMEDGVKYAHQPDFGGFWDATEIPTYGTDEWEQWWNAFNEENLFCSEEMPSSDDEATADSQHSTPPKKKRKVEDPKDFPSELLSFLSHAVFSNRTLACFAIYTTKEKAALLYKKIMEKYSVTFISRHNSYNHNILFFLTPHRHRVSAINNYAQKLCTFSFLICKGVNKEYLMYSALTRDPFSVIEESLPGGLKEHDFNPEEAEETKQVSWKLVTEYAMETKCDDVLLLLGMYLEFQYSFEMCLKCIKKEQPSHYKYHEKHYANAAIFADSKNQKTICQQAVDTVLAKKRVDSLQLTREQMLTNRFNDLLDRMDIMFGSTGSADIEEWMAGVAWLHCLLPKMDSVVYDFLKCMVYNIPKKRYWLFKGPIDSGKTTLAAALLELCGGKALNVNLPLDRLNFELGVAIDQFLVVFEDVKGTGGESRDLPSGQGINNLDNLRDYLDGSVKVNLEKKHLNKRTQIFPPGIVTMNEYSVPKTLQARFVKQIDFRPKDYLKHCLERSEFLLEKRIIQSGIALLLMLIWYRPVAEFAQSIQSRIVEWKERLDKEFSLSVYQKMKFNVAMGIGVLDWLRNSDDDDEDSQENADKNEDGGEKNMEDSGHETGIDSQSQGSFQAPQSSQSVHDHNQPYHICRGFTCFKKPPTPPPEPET

inhibition, inactive:
Cc1ccc(N=C2C(=O)Nc3ccc(Br)cc32)cc1 4.2%
COC(=O)CN1C(=O)C(C)(C)Oc2ccc(C(=O)Nc3ccccc3F)cc21 -0.69%
O=[N+]([O-])c1cc(/C=N\Nc2nc(-c3ccccc3)cs2)ccc1O 14.1%
Cc1csc(N/N=C/c2ccc([N+](=O)[O-])cc2)n1 12%
O=C(c1ccc2c(c1)OCCO2)C1CCN(S(=O)(=O)c2ccc(F)cc2)CC1 0.84%
Cc1cc(C)n(/N=C/c2c[nH]c3ccccc23)c(=O)c1 0.69%
S=c1[nH]nc(-c2cc(-c3ccccc3)n[nH]2)n1/N=C/c1cccs1 10.5%
Cc1nnc(C)n1/N=C/c1cccs1 13.5%
Fc1ccc(-c2n[nH]c(=S)n2/N=C/c2c[nH]c3ccccc23)cc1 1.41%
CCCCn1c(O)c(N=NC(=O)c2ccccc2NS(=O)(=O)c2cccs2)c2ccccc21 14.3%
O=c1ccc(S(=O)(=O)N2CCC(Cc3ccccc3)CC2)c[nH]1 7.63%
CN(CCNC(=O)CCNC(=O)Cn1ccc2ccccc2c1=O)Cc1ccccc1 15.1%
Nc1nc(SCc2cccc([N+](=O)[O-])c2)n[nH]1 4.99%
CCn1c(SCC(=O)C(C)(C)C)nnc1-c1ccccc1OC -1.72%
C=CCn1c(SCC(=O)Nc2ccc3c(c2)OCO3)nnc1-c1ccccc1OC 1.62%
C=CCn1c(SCC(=O)NC2CCCC2)nnc1-c1cccnc1 3.08%
CCn1c(SCC(=O)c2ccc(C)cc2)nnc1-c1ccncc1 3.96%
CCn1c(SCC(=O)OC)nnc1-c1ccc(C)cc1 22.5%
C=CCn1c(SCC(=O)c2ccc(OC)cc2)nnc1-c1cc2cccc(OC)c2o1 6.55%
CCn1c(SCC(=O)O)nnc1-c1ccccc1OC 1.77%
C=CCn1c(SCC(=O)Nc2ccc(C(=O)O)cc2)nnc1-c1cccnc1 8.53%
O=C1OCc2cc(NC(=O)C3CCCCC3)ccc21 2.69%
COc1cccc(-c2cc(CC3(O)CCN(CCCc4ccccc4)CC3)on2)c1 8.74%
Cc1ccc(S(=O)(=O)N2CCN(S(=O)(=O)N(C)C)CC2)c(C)c1 3.46%
COc1ccc(-n2c(C)cc(-c3csc(NC(=O)c4ccc(S(=O)(=O)N(C)C)cc4)n3)c2C)cc1 11.5%
Cc1c(CC(=O)NCCCC(=O)O)c(=O)oc2cc3oc4c(c3cc12)CCCC4 10%
CC(C)CCNC(=O)C1CC(=O)N(C2CCCC2)C1 (stereo not drawn) -3.66%
S=C(NCC1CCCO1)Nc1ccc(Cl)c(Cl)c1 (stereo not drawn) 13.5%
Cc1ccc(CCN2CC(C(=O)NCCCN3CCN(C)CC3)CC2=O)cc1 (stereo not drawn) 3.28%
c1ccc(-n2nnnc2-n2nnc3ccccc32)cc1 9.04%
COCCN=C1Sc2nc3ccc(C)cc3cc2CN1Cc1ccco1 19.9%
Cc1cccc2cc3c(nc12)SC(=NCC1CCCO1)N(Cc1ccco1)C3 (stereo not drawn) 26%
Oc1ccc(-c2csc(Nc3ncccn3)n2)cc1 6.13%
Cc1ccc(Nc2nc(-c3ccc(F)cc3)cs2)nc1 9.89%
c1ccc(-c2csc(Nc3ccccn3)n2)cc1 9.23%
Oc1ccc(-c2csc(Nc3ccccn3)n2)cc1 22.2%
c1ccc(-c2csc(Nc3ncccn3)n2)cc1 0.05%
Cc1cccc(Nc2nc(-c3ccc(O)c(O)c3)cs2)n1 30.3%
Cc1ccnc(Nc2nc(-c3ccc(O)c(O)c3)cs2)c1 32.9%
Cc1csc(Nc2cccc3ccccc23)n1 11.9%
Cc1c(/C(Cc2ccccc2)=N/O)c2ccccc2n1C 15.5%
COc1ccccc1N(Cc1ccccc1)S(=O)(=O)c1cccc(C(=O)Nc2cc(C)ccn2)c1 11.2%
O=C(Nc1ccc2c3c(cccc13)CC2)c1ccc(Br)o1 -1.82%
O=C(COC(=O)c1cc(S(=O)(=O)N2CCOCC2)ccc1Cl)Nc1ccc2c(c1)OCO2 -0.55%
O=C(Cn1nnc2ccccc21)NC1CCCCC1 7.66%
CC(C(N)=O)N1c2cccc3cccc(c23)S1(=O)=O (stereo not drawn) 5.84%
Cc1cc(C)c(OCC(=O)Nc2ccccn2)c([N+](=O)[O-])c1 4.36%
COCCCNC(=O)c1ccc2c(=O)n(Cc3ccc(OC)cc3)c(=O)[nH]c2c1 17.4%
COc1ccc(CCNC(=O)CNC(=O)Cn2cnc3sc(C)c(C)c3c2=O)cc1OC -8.68%
COc1ccc(Nc2c(C)cccc2C)cc1 -1.03%
COc1ccc(Nc2ccc(Nc3ccc(OC)cc3)nn2)cc1 10.9%
O=C(O)CC1c2ccccc2CCN1S(=O)(=O)c1ccccc1 (stereo not drawn) 16.2%
CCOCCc1nnc(NC(=O)Cc2ccc(Br)cc2)s1 4.12%
O=C(Cc1n[nH]c(=O)[nH]c1=O)N/N=C/c1cccc(O)c1 9.95%
Cc1ccc(Oc2nc3ccccc3n3c(C)nnc23)c(C)c1 1.35%
CCN(CC(=O)NC(=O)NC1CCCC1)Cc1ccccc1 14.2%
Clc1ccc(-c2nc3cnccn3c2NC2CCCC2)cc1 8.26%
Cc1ccc(-c2nc3cnccn3c2Nc2ccc3c(c2)OCO3)cc1 25.3%
c1cn2c(Nc3ccc4c(c3)OCCO4)c(-c3ccc(N4CCOCC4)cc3)nc2cn1 29.1%
c1ccc(-c2nc3cnccn3c2Nc2ccc3c(c2)OCCO3)cc1 9.23%
COc1ccc(-c2nc3cnccn3c2Nc2ccc3c(c2)OCO3)cc1 21.4%
COc1cc(-c2nc3cnccn3c2Nc2ccc(C(C)C)cc2)ccc1O 9.43%
COc1cc(-c2nc3cnccn3c2Nc2ccc(C)cc2)ccc1O 37%
Fc1ccc(-c2nc3cnccn3c2NC2CCCC2)cc1 3.13%
CC(=O)c1c(C)[nH]c(C(=O)OCc2c(F)cccc2Cl)c1C 20.8%
CN(C)C(=O)c1cn(-c2ccccc2)nc1-c1cc2ccccc2o1 0.09%
CCCC1CCC(c2ccc(/C(N)=N/O)cc2)CC1 (stereo not drawn) 4.39%
CC(=O)NC(N1CCCCC1)C(F)(F)C(F)(F)C(F)(F)C(F)F (stereo not drawn) -2.22%
Cc1c(Cl)cccc1NC(=S)N(CCCN1CCOCC1)Cc1cccs1 3.79%
Oc1ccc(-c2nc3ncccn3c2Nc2ccc3c(c2)OCCO3)cc1 13.3%
Clc1ccc(-c2nc3ncccn3c2Nc2ccc3c(c2)OCO3)cc1 7.55%
CC(C)OC(=O)/C(=C/c1ccc2c(c1)c1ccccc1n2C)NC(=O)c1ccccc1 3.18%
COc1ccc2c(c1)-c1nc(/N=C/c3ccc(O)cc3)sc1CC2 15.8%
COc1ccc2c(c1)-c1nc(/N=C/c3c(O)ccc4ccccc34)sc1CC2 23.1%
Cn1nc(-c2ccccc2)cc1NC(=O)C1CCCCC1 5.74%
Cc1ccc(C(=O)c2cc(C)sc2N)cc1 19.1%
Nc1ccc(C(=O)c2cccs2)cc1 6.86%
N=C1/C(=C\c2coc3ccccc3c2=O)C(=O)N=C2SC=CN12 34.7%
CSC1=NSC2=NC(=O)/C(=C/c3coc4ccccc4c3=O)C(=N)N12 12.2%
CCSC1=NSC2=NC(=O)/C(=C\c3coc4ccccc4c3=O)C(=N)N12 28.2%
N=C1/C(=C/c2coc3ccccc3c2=O)C(=O)N=C2SC(c3ccco3)=NN12 51.6%
CC(C)CSC1=NSC2=NC(=O)/C(=C\c3coc4ccccc4c3=O)C(=N)N12 13.7%
CSC1=NSC2=NC(=O)/C(=C/c3coc4ccc(O)cc4c3=O)C(=N)N12 17.7%
COc1ccccc1N1CCN(C(=O)c2oc3ccc(F)cc3c2C)CC1 -1.49%
O=C(CC(Sc1ccc(Br)cc1)C(=O)O)c1ccc(F)cc1 (stereo not drawn) 7.72%
Cc1ccc(SC(CC(=O)c2ccc(C)cc2)C(=O)O)cc1 (stereo not drawn) 19.4%
CN1C(=O)C2C(c3ccc(N(C)C)cc3)NN(Cc3ccccc3)C2C1=O (stereo not drawn) 19.9%
COc1ccc(C2=NN(Cc3ccccc3)C3C(=O)NC(=O)C23)cc1 (stereo not drawn) 4.68%
CCOC(=O)N1CCN(c2cc(=O)n(-c3ccc(OC)cc3)c(=O)[nH]2)CC1 -2.27%
Cc1ccccc1CNC(=O)Cn1ccc2cc(S(=O)(=O)N3CCCCCC3)ccc21 5.82%
O=C(COC(=O)c1ccc(CO)cc1)Nc1ccc(OC(F)F)cc1 -2.98%
Cc1nnc(NC(=O)CCS(=O)(=O)c2ccccc2)s1 19.4%
Nc1ccc2c(c1)nc(Cc1ccccc1)n2CCO 32.4%
Cn1c(CO)nc2cc(N)ccc21 24.9%
Cn1ccnc1Sc1cc(Cl)ccc1[N+](=O)[O-] 1.59%
CCOC(=O)C1=NN(C(C)=O)C2(CC(=O)N(c3ccc(C)c(C)c3)C2=O)C1 (stereo not drawn) 10.2%
O=C(NCC1CCCO1)C1CCN(C2CCN(C3CCCCCC3)CC2)CC1 (stereo not drawn) 6.53%
CSc1nc(C)c(CCOCc2ccc(F)cc2)c(=O)[nH]1 6.59%
